# Reference: PubChem BioAssay (EPA / NIEHS)
# Active and inactive are the calls of the source. How the source made its calls: active means hit-call score of the fitted dose curve at least 0.9, where 1 is the maximum; inactive means score below 0.9.
# Legend:
# [1] = APR_HepG2_CellLoss_72hr: Apredica 72-hour HepG2 Assay for Cell Loss (AID 2282915); settings: high-content imaging
# Summary of the method: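 HepG2 cells exposed 72 h to compound at 0.39–200 uM (10 concentrations, duplicate) in 0.5% DMSO. Fixed with 3.7% formaldehyde and Hoechst 33342-stained. Imaged at 20x; nuclear count gives cell number, fitted bidirectionally versus DMSO.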
# [2] = APR_HepG2_P-H2AX_72hr: Apredica 72-hour HepG2 Assay for H2AX Phosphorylation (AID 2282916); settings: imaging, actives raise or lower the signal;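 further: phospho-histone H2A.x immunostain intensity per cell marking DNA damage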
# Summary of the method: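 Phospho-histone H2A.x immunofluorescence, multiplexed with Hoechst and c-Jun, quantified by high-content imaging. Compounds applied to HepG2 for 72 h across ten concentrations (0.39–200 uM, 0.5% DMSO), in duplicate; DMSO baseline.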
# [3] = APR_HepG2_MitoMembPot_72hr: Apredica 72-hour HepG2 Assay for Mitochondrial Membrane Potential (AID 2282917); settings: imaging, actives raise or lower the signal
# Summary of the method: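 HepG2 cells dosed 72 hr with compound at 0.39–200 uM in duplicate, 0.5% v/v DMSO final. Mitochondria stained with 250 nM MitoTracker Red CMXRos for 30 min before formaldehyde fixation, imaged by high-content fluorescence; bidirectional fit versus DMSO.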
# [4] = APR_HepG2_MitoticArrest_72hr: Apredica 72-hour HepG2 Assay for Mitotic Arrest (AID 2282918); settings: high-content imaging, actives raise or lower the signal
# Summary of the method: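 HepG2 cells were exposed for 72 hr to compound at 0.39–200 uM (10 concentrations, duplicate) in 0.5% v/v DMSO, fixed in 3.7% formaldehyde, immunostained for phospho-histone H3 with Hoechst 33342 and imaged by high-content fluorescence; bidirectional fits versus DMSO.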
# [5] = APR_HepG2_MicrotubuleCSK_72hr: Apredica 72-hour HepG2 Assay for Microtubule CSK Stabilty (AID 2282919); settings: HepG2 microtubule cytoskeleton, high-content imaging, actives raise or lower the signal
# Summary of the method: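 HepG2, 72 hr cmpd exposure, 0.39–200 uM (10 pts, duplicate), 0.5% DMSO. 3.7% formaldehyde fix, 0.5% Triton perm, anti-alpha-tubulin/Cy5 plus Hoechst. HCS fluorescence intensity; bidirectional fit vs DMSO baseline; taxol as positive control.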
# [6] = APR_HepG2_P-H2AX_24hr: Apredica 24-hour HepG2 Assay for H2AX Phosphorylation (AID 2282920); settings: high-content imaging, actives raise or lower the signal
# Summary of the method: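 HepG2 human liver cells were exposed for 24 hr to compounds at 0.39–200 uM in duplicate, with 0.5% v/v DMSO final. Fixed cells were immunostained for phospho-histone H2A.x plus Hoechst 33342, imaged by HCS fluorescence, and fitted bidirectionally against DMSO.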
# [7] = APR_HepG2_StressKinase_72hr: Apredica 72-hour HepG2 Assay for Stress Kinase (AID 2282921); settings: HepG2 stress kinase (phospho-c-Jun) imaging, actives raise or lower the signal
# Summary of the method: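 Stress kinase signal is phospho-c-Jun immunofluorescence (1:500 primary, Cy3 secondary) in fixed, permeabilized human HepG2 cells imaged at 20x. Exposure lasted 72 hr over ten concentrations from 0.39 to 200 uM, 0.5% DMSO, in duplicate. Bidirectional fit versus DMSO.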
# [8] = APR_HepG2_StressKinase_24hr: Apredica 24-hour HepG2 Assay for Stress Kinase (AID 2282922); settings: HepG2 stress kinase (phospho-c-Jun) imaging, actives raise or lower the signal
# Summary of the method: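 Read-out: phospho-c-Jun immunofluorescence (Cy3 secondary) quantified by high-content imaging at 20x, nuclei defined by Hoechst 33342. Human HepG2 liver cells dosed 24 hr, 0.39–200 uM, DMSO 0.5% v/v; gain or loss of signal fitted relative to DMSO.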
# [9] = APR_HepG2_MitoMass_72hr: Apredica 72-hour HepG2 Assay for Mitochondrial Mass (AID 2282924); settings: high-content imaging, actives raise or lower the signal;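 further: MitoTracker Red CMXRos stain intensity per cell imaged as mitochondrial mass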
# Summary of the method: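 Read-out: MitoTracker Red fluorescence intensity from automated imaging (20x, six fields per well) in human HepG2 liver cells. Dosing ran 72 hr, 0.39–200 uM, 0.5% DMSO; bidirectional curve fitting versus DMSO baseline.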
# [10] = APR_HepG2_NuclearSize_72hr: Apredica 72-hour HepG2 Assay for Nuclear Size (AID 2282925); settings: high-content imaging, actives raise or lower the signal
# Summary of the method: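 Read-out: nuclear diameter from Hoechst 33342 images (ArrayScan, 20x, six fields/well), via cell-cycle image analysis. HepG2 were dosed 0.39–200 uM for 72 hr in 0.5% DMSO. Bidirectional fit relative to DMSO.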
# [11] = ATG_CRE_CIS: Attagene CIS-FACTORIAL HepG2 Assay for human cAMP Responsive Element (CRE) binding protein 3 (AID 2282926); settings: HepG2 CRE cis-reporter, Attagene multiplexed mRNA; actives raise or lower the signal
# Summary of the method: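 Capillary electrophoresis of 6-FAM-labelled, HpaI-digested PCR products quantified reporter transcripts. These came from HepG2 transiently transfected with cis-element reporters and exposed to test chemicals for 24 hours, with DMSO defining baseline activity.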
# [12] = target: CCAAT/enhancer-binding protein beta (Homo sapiens) (UniProt P17676); assay: ATG_C_EBP_CIS: Attagene CIS-FACTORIAL HepG2 Assay for human CCAAT/Enhancer Binding Protein (C/EBP) beta (AID 2282927); settings: HepG2 Attagene cis-factorial transcription factor reporter; actives raise or lower the signal
# Summary of the method: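 Transiently transfected HepG2 (MRTU library, endogenous TF-driven promoters); 24 h dosing; total RNA → oligo(dT) RT → PCR → 6-FAM primer extension → HpaI digest → CE; fit bidirectionally vs DMSO.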
# [13] = ATG_CMV_CIS: Attagene CIS-FACTORIAL HepG2 Assay for human CMV (Internal Marker) (AID 2282928); settings: HepG2 CMV promoter reporter, transcription factor profiling; actives raise or lower the signal;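 further: endpoint acts as a background internal control marker rather than a target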
# Summary of the method: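 Readout: fluorescent reporter cDNA fragments separated by capillary electrophoresis after RT-PCR and HpaI cut. Cells: HepG2 carrying transfected cis-promoter reporter constructs, dosed 24 h. Endpoint serves as background internal-marker control, fit bidirectionally versus DMSO.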
# [14] = ATG_DR4_LXR_CIS: Attagene CIS-FACTORIAL HepG2 Assay for human Liver X Receptor (LXR), DR4 submotif (AID 2282929); settings: HepG2 Attagene DR4 cis-reporter, mRNA transcription; actives raise or lower the signal
# Summary of the method: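 The endpoint is DR4-element-driven reporter transcripts after 24 h chemical exposure of transfected HepG2 cells. These were measured via RT-PCR and capillary electrophoresis, and gain or loss of signal was fitted relative to DMSO controls.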
# [15] = target: Aryl hydrocarbon receptor (Homo sapiens) (UniProt P35869); assay: ATG_Ahr_CIS: Attagene CIS-FACTORIAL HepG2 Assay for human Aryl Hydrocarbon Receptor (Ahr) (AID 2282930); settings: HepG2 AhR cis-factorial reporter transcription; actives raise or lower the signal
# Summary of the method: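 Read-out: reporter mRNA quantified by RT-PCR with fluorescent primer extension and capillary electrophoresis. Human HepG2 liver cells carried transfected cis-promoter reporter units and were exposed to chemical for 24 h; gain or loss fitted relative to DMSO.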
# [16] = ATG_AP_1_CIS: Attagene CIS-FACTORIAL HepG2 Assay for human Activator Protein 1 (AP-1) (AID 2282931); settings: HepG2 Attagene cis-factorial AP-1 reporter mRNA; actives raise or lower the signal
# Summary of the method: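 Readout is reporter transcript level from endogenous transcription factor activity, quantified by RT-PCR with fluorescent primer extension and capillary electrophoresis. Transiently transfected HepG2 cells, 24 h exposure. Curves fitted both directions versus DMSO.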
# [17] = ATG_AP_2_CIS: Attagene CIS-FACTORIAL HepG2 Assay for human Activator Protein 2 (AP-2) (AID 2282932); settings: HepG2 AP-2 cis-reporter, Attagene transcription factor profiling; actives raise or lower the signal
# Summary of the method: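 Liver-derived HepG2 line, cis-reporter system measuring endogenous factors; 24 h dosing; reporter mRNA detected by fluorescent RT-PCR and capillary electrophoresis.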
# [18] = ATG_BRE_CIS: Attagene CIS-FACTORIAL HepG2 Assay for human Bone Morphogenetic Protein (BMP) Response Element (BRE) (AID 2282933); settings: HepG2 BMP response element reporter, Attagene transcription factor profiling; actives raise or lower the signal
# Summary of the method: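 Endogenous transcription factor activity at a BMP response element was monitored in transfected HepG2 cells 24 h after dosing. Fluorescent RT-PCR products were resolved by capillary electrophoresis, and activity was fitted in both directions versus DMSO.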
# [19] = target: Retinoic acid receptor alpha (Homo sapiens) (UniProt P10276); assay: ATG_DR5_RAR_CIS: Attagene CIS-FACTORIAL HepG2 Assay for human Retinoic Acid Receptor Alpha (RARE), DR5 submotif (AID 2282934); settings: HepG2 Attagene cis-factorial RARE DR5 reporter, mRNA; actives raise or lower the signal;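 on AC50: reporter responds to endogenous RAR alpha beta and gamma in HepG2 not RARA alone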
# Summary of the method: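 Read-out: DR5-driven reporter transcript measured by RT-PCR, 6-FAM primer extension, HpaI digest and capillary electrophoresis. Human HepG2 liver cells carry transiently transfected cis-element reporter constructs; dosing lasts 24 h. Gain or loss of signal fitted against DMSO baseline.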
# [20] = APR_HepG2_p53Act_72hr: Apredica 72-hour HepG2 Assay for p53 Activation (AID 2282923); settings: high-content imaging, actives raise or lower the signal;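 further: average cellular p53 protein immunofluorescence intensity in HepG2 cells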
# Summary of the method: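 After 72 h with compound (ten points, 0.39 to 200 uM, final DMSO 0.5% v/v), fixed HepG2 cells were labelled with sheep anti-p53 and Hoechst 33342 and imaged; gain or loss versus DMSO scored.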
# Sequence of CCAAT/enhancer-binding protein beta (Homo sapiens) (P17676 whole entry, looked up): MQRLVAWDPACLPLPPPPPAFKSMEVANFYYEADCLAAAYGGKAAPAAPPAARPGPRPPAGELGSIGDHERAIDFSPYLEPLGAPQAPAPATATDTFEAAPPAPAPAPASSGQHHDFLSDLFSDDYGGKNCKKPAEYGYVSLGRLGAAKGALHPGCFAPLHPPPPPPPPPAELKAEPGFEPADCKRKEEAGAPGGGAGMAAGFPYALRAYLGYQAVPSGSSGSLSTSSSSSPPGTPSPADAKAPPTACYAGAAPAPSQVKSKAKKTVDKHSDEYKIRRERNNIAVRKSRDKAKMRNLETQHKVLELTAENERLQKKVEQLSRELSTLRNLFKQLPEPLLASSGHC
# Sequence of Aryl hydrocarbon receptor (Homo sapiens) (P35869 whole entry, looked up): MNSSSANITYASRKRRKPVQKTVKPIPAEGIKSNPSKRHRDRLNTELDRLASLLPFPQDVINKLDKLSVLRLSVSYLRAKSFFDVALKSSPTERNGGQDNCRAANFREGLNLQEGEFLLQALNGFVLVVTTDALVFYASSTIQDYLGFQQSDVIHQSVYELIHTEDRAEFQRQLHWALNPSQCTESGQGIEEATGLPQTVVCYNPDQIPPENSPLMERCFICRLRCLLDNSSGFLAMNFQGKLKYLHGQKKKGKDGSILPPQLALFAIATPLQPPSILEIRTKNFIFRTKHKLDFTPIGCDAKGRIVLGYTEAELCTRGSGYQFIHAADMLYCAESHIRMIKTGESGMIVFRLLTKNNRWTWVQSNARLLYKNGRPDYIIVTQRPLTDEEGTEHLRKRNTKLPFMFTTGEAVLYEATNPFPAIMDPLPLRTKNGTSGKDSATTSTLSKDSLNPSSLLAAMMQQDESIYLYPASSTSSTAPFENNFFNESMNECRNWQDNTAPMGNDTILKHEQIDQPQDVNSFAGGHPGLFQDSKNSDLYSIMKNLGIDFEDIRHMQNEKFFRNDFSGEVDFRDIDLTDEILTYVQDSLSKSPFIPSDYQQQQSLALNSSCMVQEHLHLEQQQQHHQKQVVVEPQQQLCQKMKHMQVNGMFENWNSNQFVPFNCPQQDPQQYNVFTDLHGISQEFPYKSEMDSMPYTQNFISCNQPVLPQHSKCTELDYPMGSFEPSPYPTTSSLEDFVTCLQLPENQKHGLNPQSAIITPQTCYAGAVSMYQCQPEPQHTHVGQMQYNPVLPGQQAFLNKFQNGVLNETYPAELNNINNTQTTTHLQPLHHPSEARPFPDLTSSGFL
# Sequence of Retinoic acid receptor alpha (Homo sapiens) (P10276 whole entry, looked up): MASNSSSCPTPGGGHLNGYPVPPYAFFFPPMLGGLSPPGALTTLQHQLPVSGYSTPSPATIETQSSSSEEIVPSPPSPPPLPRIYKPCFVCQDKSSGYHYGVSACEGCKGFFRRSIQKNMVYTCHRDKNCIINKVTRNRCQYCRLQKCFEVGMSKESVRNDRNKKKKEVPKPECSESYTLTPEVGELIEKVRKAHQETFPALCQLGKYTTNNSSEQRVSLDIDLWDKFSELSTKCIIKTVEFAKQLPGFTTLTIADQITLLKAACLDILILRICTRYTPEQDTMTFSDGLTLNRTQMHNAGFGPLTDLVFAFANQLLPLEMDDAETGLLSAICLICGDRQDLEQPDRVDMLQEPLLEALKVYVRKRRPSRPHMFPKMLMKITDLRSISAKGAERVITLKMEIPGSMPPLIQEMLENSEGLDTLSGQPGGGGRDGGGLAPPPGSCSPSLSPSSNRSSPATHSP
smiles,measurement,setting,value
CNC(=O)CSP(=S)(OC)OC,outcome,[1],inactive
same,outcome,[2],inactive
same,outcome,[3],inactive
same,outcome,[4],inactive
same,outcome,[5],inactive
same,outcome,[6],inactive
same,outcome,[7],inactive
same,outcome,[8],inactive
same,outcome,[9],inactive
same,outcome,[10],inactive
same,outcome,[11],inactive
same,outcome,[12],inactive
same,outcome,[13],inactive
same,outcome,[14],inactive
same,outcome,[15],inactive
same,outcome,[16],inactive
same,outcome,[17],inactive
same,outcome,[18],inactive
CCOC1Oc2ccc(OS(C)(=O)=O)cc2C1(C)C (stereo not drawn),AC50,[1],46.1 µM (active)
same,outcome,[2],inactive
same,outcome,[3],inactive
same,outcome,[4],inactive
same,outcome,[5],inactive
same,outcome,[6],inactive
same,outcome,[7],inactive
same,outcome,[8],inactive
same,outcome,[9],inactive
same,outcome,[10],inactive
same,AC50,[11],24 µM (active)
same,AC50,[12],14.5 µM (active)
same,outcome,[13],inactive
same,outcome,[14],inactive
same,outcome,[15],inactive
same,outcome,[16],inactive
same,outcome,[17],inactive
same,AC50,[18],61.4 µM (active)
same,AC50,[19],12.5 µM (active)
O=[N+]([O-])/N=C1\NCCN1Cc1ccc(Cl)nc1,outcome,[1],inactive
same,outcome,[2],inactive
same,outcome,[3],inactive
same,outcome,[4],inactive
same,outcome,[5],inactive
same,outcome,[6],inactive
same,outcome,[7],inactive
same,outcome,[8],inactive
same,outcome,[9],inactive
same,outcome,[10],inactive
same,outcome,[11],inactive
same,outcome,[12],inactive
same,outcome,[13],inactive
same,outcome,[14],inactive
same,outcome,[16],inactive
same,outcome,[17],inactive
same,outcome,[18],inactive
same,outcome,[19],inactive
CNC(=O)Oc1cccc(N=CN(C)C)c1,AC50,[1],96.5 µM (active)
same,AC50,[2],107 µM (active)
same,outcome,[3],inactive
same,outcome,[4],inactive
same,outcome,[5],inactive
same,AC50,[6],106 µM (active)
same,outcome,[7],inactive
same,outcome,[8],inactive
same,outcome,[20],inactive
same,outcome,[9],inactive
same,outcome,[10],inactive
same,AC50,[11],50 µM (active)
same,AC50,[12],50 µM (active)
same,AC50,[13],50 µM (active)
same,outcome,[14],inactive
same,AC50,[15],93.9 µM (active)
same,AC50,[16],77.5 µM (active)
same,outcome,[17],inactive
same,AC50,[18],58.3 µM (active)
same,outcome,[19],inactive
CNC(=O)/C=C(\C)OP(=O)(OC)OC,outcome,[1],inactive
same,outcome,[2],inactive
same,outcome,[3],inactive
same,outcome,[4],inactive
same,outcome,[5],inactive
same,outcome,[6],inactive
same,outcome,[7],inactive
same,outcome,[8],inactive
same,outcome,[9],inactive
same,outcome,[10],inactive
same,outcome,[11],inactive
same,outcome,[12],inactive
same,outcome,[13],inactive
same,outcome,[14],inactive
same,outcome,[15],inactive
same,outcome,[16],inactive
same,outcome,[17],inactive
same,outcome,[18],inactive
O=[N+]([O-])c1c(Cl)c(Cl)c(Cl)c(Cl)c1Cl,outcome,[1],inactive
same,outcome,[2],inactive
same,outcome,[3],inactive
same,outcome,[4],inactive
same,outcome,[5],inactive
same,outcome,[6],inactive
same,outcome,[7],inactive
same,outcome,[8],inactive
same,outcome,[20],inactive
same,outcome,[9],inactive
same,outcome,[10],inactive
same,AC50,[11],32.2 µM (active)
same,outcome,[12],inactive
same,outcome,[13],inactive
same,outcome,[14],inactive
same,outcome,[15],inactive
same,outcome,[16],inactive
same,outcome,[17],inactive
same,outcome,[18],inactive
same,AC50,[19],13.2 µM (active)
